A selection: hits, their analogues and other compounds. The true share with any hit is near 21%.
Sm TGR block – blocks Schistosoma mansoni thioredoxin glutathione reductase. Q962Y6. purified TGR, DTNB reduction, TNB absorbance 405 nm. Potency, µM (highest dose often 114 µM), inactives show at the top dose activity change, negative = inhibition, usual class: inhibitors. 3% of 360,000 active. AID 485364; also: potency is read from the fitted curve at half-maximal effect; % is scaled to controls: 0 for no effect and ±100 for the full control effect; nearly all actives have a fitted effect of over 60% in size
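Kinetic colorimetric format: TGR-catalysed, NADPH-driven DTNB reduction monitored via TNB absorbance. Enzyme dispensed at 20 nM; compound exposure 15 min at room temperature before reaction start.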
CHX counter – affects cycloheximide protein synthesis inhibition readout, counter-screen. cell reporter, cycloheximide protein synthesis inhibition counterscreen. max response, %. 12% of 300,000 active; in the data active = max response mostly above about 13%, no sharp cut-off; inactive = mostly below about 14%; also: read at 38.3 µM for the half of the compounds with a filed dose; 0% is about no effect
Shiga inhibitor – inhibitors of Shiga toxin in Vero cells; 9.2% of 290,000 active; Vero cells, Shiga toxin protein synthesis inhibition reporter; inhibition, % at 38.7 µM; in the data active = inhibition mostly above about 28%, no sharp cut-off; inactive = mostly below about 43%; also: 0% is about no effect
Pf growth 96h – P. falciparum growth inhibition at 96 hour, primary screen for plastid delayed-death inhibitors. 6.9% of 320,000 active. Potency, µM (top dose mostly 28.7 µM), inactives show top-dose activity change, negative = inhibition, usual class: inhibitors. P. falciparum luciferase reporter growth, 96 h; also: potency is read from the fitted curve at half-maximal effect; % is scaled to controls: 0 for no effect and ±100 for the full control effect
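Two parasite generations (96 h, 37 C, 5% CO2) of compound exposure in infected erythrocytes (0.05% parasitemia, 2% hematocrit). Luciferase-reporter P. falciparum; decreased luminescence indicates inhibited growth, aimed at apicoplast-acting delayed death.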
NS1 function inh – inhibitors of influenza NS1 protein function. Potency, µM (doses to about 46.1 µM), for the others: top-dose activity, positive = more growth. 0.4% of 270,000 active; calls by dose curve; also: potency is read from the fitted curve at half-maximal effect; actives are rising curves; nearly all actives have a fitted effect of over 50% in size
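Read-out: OD600 growth recovery of NS1-expressing budding yeast. Cells grown overnight at 30C in -URA glucose medium, washed, resuspended and diluted 1:100 in 2% galactose assay medium, pH 6.0. Same strain lacking NS1 served as positive control.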
Pf growth 48h – inhibits P. falciparum growth in the first generation, 48 h; P. falciparum luciferase growth in erythrocytes, 48 h; Potency, µM (series often up to 28.7 µM), inactives show at the top dose activity change, negative = inhibition, usual class: inhibitors; 5.9% of 310,000 active; also: potency is read from the fitted curve at half-maximal effect; % is scaled to controls: 0 for no effect and ±100 for the full control effect
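Luciferase-expressing parasites in RBCs, 2% Hct / 0.1% parasitemia final; RPMI 1640 + 0.5% Albumax; 37 C, 5% CO2, one generation; luminescence read-out, lower signal = inhibition.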
The depositor's hits bear a star; [ ] = another dose, or the depositor's remark. Unless noted, calls follow the shape of the dose curve; as a rule, active = well fitted curve in the direction sought with a large enough effect; inconclusive = small, poorly fitted or top-dose-only effect, or another doubt; inactive = no such curve, though single readings can be large; an effect the other way counts as inactive or inconclusive.

How did Cc1ccc(OCc2csc(N)n2)cc1 do in these assays?
Sm TGR block: -0.4%; CHX counter: 34.6*; Shiga inhibitor: 83.3*; Pf growth 96h: 176.0%; Pf growth 48h: 425.4%

What do the screens show for `O=C(COC(=O)c1nc(Cl)ccc1Cl)Nc1ccc(Cl)cn1`?
Sm TGR block: -16.9%; Pf growth 96h: -17.2%; Pf growth 48h: inconclusive

How did COC(=O)C1=C(c2c(C)noc2C)C[C@@H]2CC[C@H]1N2C(=O)NCCOc1ccccc1Cl do in these assays?
Sm TGR block: -2.2%; Pf growth 96h: 31.8%; Pf growth 48h: inconclusive

What do the screens show for `O=C(COc1ccccc1Cl)NC(=S)Nc1cccc(NC(=O)c2ccccc2Cl)c1`?
Sm TGR block: 4.3%; CHX counter: 12.9; Shiga inhibitor: 2.5; Pf growth 96h: 10.6%; NS1 function inh: -3.6%; Pf growth 48h: -4.5%

Results for CN(C)CC1CSCCC1(O)c1ccccc1Cl (centres undefined) ?
Sm TGR block: inconclusive; CHX counter: -2.8; Shiga inhibitor: 3.1; Pf growth 96h: -61.7%; NS1 function inh: 3.3%; Pf growth 48h: inconclusive

How did Cc1ccc(C)c(S(=O)(=O)N2CCCCC2CCNC(=O)C(=O)NCc2ccncc2)c1 (centres undefined) do in these assays?
Sm TGR block: -4.4%; Pf growth 96h: inconclusive; Pf growth 48h: inconclusive

What do the screens show for `CCc1nc(SCC(=O)Nc2ccc(Br)cn2)n[nH]1`?
Sm TGR block: -12.9%; CHX counter: 1.5; Shiga inhibitor: -34.1; Pf growth 96h: 74.8%; NS1 function inh: -7.1%; Pf growth 48h: 10.0%

How did O=C(Nc1ccccc1)N1CCc2ccccc2C1 do in these assays?
Sm TGR block: -2.4%; CHX counter: 59.6*; Shiga inhibitor: active; Pf growth 96h: 58.0%; NS1 function inh: -7.6%; Pf growth 48h: 216.3%

How did Cc1ccc(NC(=O)c2cc(N(C)C)ccc2[P+](=O)O)cc1 do in these assays?
Sm TGR block: -3.6%; CHX counter: 83.7*; Shiga inhibitor: 104.8*; Pf growth 96h: -11.7%; NS1 function inh: 4.9%; Pf growth 48h: 86.5%

Results for CCOc1ccc(C2CC(=O)c3c([nH]c(C(=O)OCC4CCCCC4)c3C)C2)cc1 (centres undefined) ?
Sm TGR block: -1.2%

How did Cc1ccc(NC(=O)N2CCc3ccccc3C2)c(C)c1 do in these assays?
Sm TGR block: -24.4%; CHX counter: 42.1*; Shiga inhibitor: 64.9*; Pf growth 96h: -18.0%; NS1 function inh: -9.1%; Pf growth 48h: -6.0%

What do the screens show for `COc1ccc(N2C(=O)/C(=C/c3ccc([N+](=O)[O-])cc3)C=C2c2ccccc2)cc1`?
Sm TGR block: -21.4%; CHX counter: -0.6; Shiga inhibitor: -14.7; Pf growth 96h: 13.1µM*; NS1 function inh: 17.1%; Pf growth 48h: inconclusive

How did Cc1ccc(NC(=O)CO/N=C/c2ccc(N(C)C)cc2)cc1 do in these assays?
Sm TGR block: 4.4%; CHX counter: 10.4; Shiga inhibitor: -9.8; Pf growth 96h: 39.8%; NS1 function inh: -4.6%; Pf growth 48h: 13.3%

Results for CCCn1c2ccccc2c2nnc(SCC(=O)OC)nc21 ?
Sm TGR block: -7.5%; CHX counter: -7.0; Shiga inhibitor: -16.1; Pf growth 96h: 7.7%; NS1 function inh: -14.6%; Pf growth 48h: -19.6%

Results for CCOc1ccc(OCc2cccc(C(=O)O)c2)cc1 ?
Sm TGR block: -6.2%; CHX counter: 17.7*; Shiga inhibitor: 40.5; NS1 function inh: -139.7%; Pf growth 48h: -12.3%

How did O=S(=O)(c1ccc(Br)cc1)c1nc(-c2ccco2)oc1NCCCn1ccnc1 do in these assays?
Sm TGR block: 22.4µM*; Pf growth 96h: inconclusive; Pf growth 48h: 8.28µM*

How did O=C(NCc1ccccc1)c1cc(-c2ccco2)on1 do in these assays?
Sm TGR block: -21.0%; CHX counter: 33.6*; Shiga inhibitor: 64.7*; Pf growth 96h: 0.0%; NS1 function inh: -5.2%; Pf growth 48h: 70.4%

How did CCOC(=O)CCc1nc2ccccc2[nH]c1=O do in these assays?
Sm TGR block: 3.9%; CHX counter: -0.9; Shiga inhibitor: -11.1; Pf growth 96h: -18.4%; NS1 function inh: -3.5%; Pf growth 48h: 3.9%

What do the screens show for `COc1c(C)cc(C(=O)C2CCCN(Cc3cccc(C)n3)C2)cc1C` (centres undefined)?
Sm TGR block: -5.2%[57.1 µM]; CHX counter: -3.7; Shiga inhibitor: -15.8; Pf growth 96h: -21.3%; NS1 function inh: 2.6%; Pf growth 48h: inconclusive

What do the screens show for `O=C(Nc1ncc(Cc2ccc(C(F)(F)F)cc2)s1)c1ccc(-c2cccc([N+](=O)[O-])c2)o1`?
Sm TGR block: -4.9%; CHX counter: -2.0; Shiga inhibitor: -11.1; Pf growth 96h: 0.37µM*; NS1 function inh: 20.0%; Pf growth 48h: inconclusive

What do the screens show for `O=C(NCc1ccco1)c1cc(-c2cccs2)nc2ccccc12`?
Sm TGR block: -2.7%; CHX counter: 13.4*; Shiga inhibitor: 14.2; Pf growth 96h: 18.5µM*; NS1 function inh: 5.2%; Pf growth 48h: inconclusive

Results for CCCCc1ccc(NS(=O)(=O)c2cccc(C(=O)N3CCNC(=O)C3)c2)cc1 ?
Sm TGR block: -3.7%; Pf growth 96h: 12.1%; Pf growth 48h: inconclusive

What do the screens show for `COc1ccc2c(Sc3ccccc3)c(C(=O)NCc3ccc(OC(C)C)cc3)[nH]c2c1`?
Sm TGR block: 4.6%

Results for COc1ccc(Cl)cc1NC(=O)Cc1c(F)cccc1Cl ?
Sm TGR block: -8.5%; CHX counter: -2.8; Shiga inhibitor: -7.5; Pf growth 96h: 5.86µM*; NS1 function inh: 5.4%; Pf growth 48h: inconclusive

What do the screens show for `COc1ccc(C)cc1NC(=O)c1nnn(Cc2cc(C)ccc2C)c1N`?
Sm TGR block: -3.4%; CHX counter: 4.6; Shiga inhibitor: 16.1; Pf growth 96h: 5.22µM*; NS1 function inh: 10.1%

Results for Cc1ccnc(NC(=O)CCCOc2cc(=O)n(C)c3ccccc23)c1 ?
Sm TGR block: 0.0%; CHX counter: 16.0*; Shiga inhibitor: 63.3; Pf growth 96h: -12.0%; NS1 function inh: -18.5%; Pf growth 48h: -24.2%
